Measured values published in PMC11102866, “Nucleosome-bound NR5A2 structure reveals pioneer factor mechanism by DNA minor groove anchor competition”.
Where a chain is given by its changes, count along the chain named. Names may count otherwise.

Tests used:
[1] = molecular target: NR5A2 wild type;histone octamer (Homo sapiens;, UniProt O00482;C0HKE1;Q6ZWY9;P84244;P62806 1-541;2-130;2-126;2-136;2-103, |); test: SeEN-seq (EMSA of nucleosome library followed by sequencing); 0.8 uM human NR5A2; 20 mM Tris-HCl pH 7.5, 120 mM NaCl, 1 mM MgCl2, 10 uM ZnCl2, 1 mM DTT, 100 ug/ml BSA, room temperature, 30 min; 0.1 uM nucleosome library; high values mean tight binding
[2] = molecular target: mouse Nr5a2 wild type;histone octamer (Mus musculus;, UniProt P45448;C0HKE1;Q6ZWY9;P84244;P62806 1-560;2-130;2-126;2-136;2-103, |); test: SeEN-seq (EMSA of nucleosome library followed by sequencing); 1.2 uM mouse Nr5a2; 20 mM Tris-HCl pH 7.5, 120 mM NaCl, 1 mM MgCl2, 10 uM ZnCl2, 1 mM DTT, 100 ug/ml BSA, room temperature, 30 min; 0.1 uM nucleosome library; high values mean tight binding

B1: 54 (nucleosome)
DNA 1: ATCCTGGAGAATCCCGGTGCCGAGGCCGCTCAATTGGTCGTAGACAGCTCTAGCACTCAAGGCCAGCACGTACGCGCTGTCCCCCGCGTTTTAACCGCCAAGGGGATTACTCCCTAGTCTCCAGGCACGTGTCAGATATATACATCCTGTGAT
DNA 2: ATCACAGGATGTATATATCTGACACGTGCCTGGAGACTAGGGAGTAATCCCCTTGGCGGTTAAAACGCGGGGGACAGCGCGTACGTGCTGGCCTTGAGTGCTAGAGCTGTCTACGACCAATTGAGCGGCCTCGGCACCGGGATTCTCCAGGAT
modifications: reconstituted with mouse histones H2A, H2B, H3.3 and H4
binding signal [1]: 0.993 log2 enrichment (bound/unbound, relative to Widom 601)
binding signal [2]: 1 log2 enrichment (bound/unbound, relative to Widom 601)

B2: 57 (nucleosome)
DNA 1: B1 DNA 1 with T57C, C58G, A59C, A60T, G61C, G62A, C63A, C64G, A65G, G66C
DNA 2: B1 DNA 2 with C88G, T89C, G90C, G91T, C92T, C93G, T94A, T95G, G96C, A97G
modifications: reconstituted with mouse histones H2A, H2B, H3.3 and H4
binding signal [1]: 0.552 log2 enrichment (bound/unbound, relative to Widom 601)
binding signal [2]: 0.504 log2 enrichment (bound/unbound, relative to Widom 601)

B3: 59 (nucleosome)
DNA 1: B1 DNA 1 with T57C, C58G, A59C, A60T, G61T, G62T, C64A, C67G, A68C, G70A
DNA 2: B1 DNA 2 with C84T, T86G, G87C, G90T, C92A, C93A, T94A, T95G, G96C, A97G
modifications: reconstituted with mouse histones H2A, H2B, H3.3 and H4
binding signal [1]: 0.92 log2 enrichment (bound/unbound, relative to Widom 601)
binding signal [2]: 0.823 log2 enrichment (bound/unbound, relative to Widom 601)

B4: 55 (nucleosome)
DNA 1: B1 DNA 1 with T57C, C58T, A59C, G61A, C63G, A65C, G66A
DNA 2: B1 DNA 2 with C88T, T89G, G91C, C93T, T95G, G96A, A97G
modifications: reconstituted with mouse histones H2A, H2B, H3.3 and H4
binding signal [1]: 1.2 log2 enrichment (bound/unbound, relative to Widom 601)
binding signal [2]: 0.957 log2 enrichment (bound/unbound, relative to Widom 601)

B5: 56 (nucleosome)
DNA 1: ATCCTGGAGAATCCCGGTGCCGAGGCCGCTCAATTGGTCGTAGACAGCTCTAGCACCGTCAAGGCCAACGTACGCGCTGTCCCCCGCGTTTTAACCGCCAAGGGGATTACTCCCTAGTCTCCAGGCACGTGTCAGATATATACATCCTGTGAT
DNA 2: ATCACAGGATGTATATATCTGACACGTGCCTGGAGACTAGGGAGTAATCCCCTTGGCGGTTAAAACGCGGGGGACAGCGCGTACGTTGGCCTTGACGGTGCTAGAGCTGTCTACGACCAATTGAGCGGCCTCGGCACCGGGATTCTCCAGGAT
modifications: reconstituted with mouse histones H2A, H2B, H3.3 and H4
binding signal [1]: 0.684 log2 enrichment (bound/unbound, relative to Widom 601)
binding signal [2]: 0.45 log2 enrichment (bound/unbound, relative to Widom 601)

B6: 61 (nucleosome)
DNA 1: B5 DNA 1 with T59C, C60T, A61T, G63A, G64T, C66A, A68G, C69G, G70C, T71C
DNA 2: B5 DNA 2 with A83G, C84G, G85C, T86C, G88T, C90A, C91T, T93A, G94A, A95G
modifications: reconstituted with mouse histones H2A, H2B, H3.3 and H4
binding signal [1]: 0.699 log2 enrichment (bound/unbound, relative to Widom 601)
binding signal [2]: 0.779 log2 enrichment (bound/unbound, relative to Widom 601)

B7: 62 (nucleosome)
DNA 1: B5 DNA 1 with T59C, C60T, A61T, G63A, G64A, C65T, C69G, T71C, A72C, C73A
DNA 2: B5 DNA 2 with G81T, T82G, A83G, G85C, G89A, C90T, C91T, T93A, G94A, A95G
modifications: reconstituted with mouse histones H2A, H2B, H3.3 and H4
binding signal [1]: 1.24 log2 enrichment (bound/unbound, relative to Widom 601)
binding signal [2]: 1.27 log2 enrichment (bound/unbound, relative to Widom 601)

B8: 58 (nucleosome)
DNA 1: ATCCTGGAGAATCCCGGTGCCGAGGCCGCTCAATTGGTCGTAGACAGCTCTAGCACCGCTTCAAGGCCAGTACGCGCTGTCCCCCGCGTTTTAACCGCCAAGGGGATTACTCCCTAGTCTCCAGGCACGTGTCAGATATATACATCCTGTGAT
DNA 2: ATCACAGGATGTATATATCTGACACGTGCCTGGAGACTAGGGAGTAATCCCCTTGGCGGTTAAAACGCGGGGGACAGCGCGTACTGGCCTTGAAGCGGTGCTAGAGCTGTCTACGACCAATTGAGCGGCCTCGGCACCGGGATTCTCCAGGAT
modifications: reconstituted with mouse histones H2A, H2B, H3.3 and H4
binding signal [1]: 0.651 log2 enrichment (bound/unbound, relative to Widom 601)
binding signal [2]: 0.747 log2 enrichment (bound/unbound, relative to Widom 601)

B9: 63 (nucleosome)
DNA 1: B8 DNA 1 with C62A, G65C, G66T, C68A, T71G, A72C, G74A
DNA 2: B8 DNA 2 with C80T, T82G, A83C, G86T, C88A, C89G, G92T
modifications: reconstituted with mouse histones H2A, H2B, H3.3 and H4
binding signal [1]: 1.09 log2 enrichment (bound/unbound, relative to Widom 601)
binding signal [2]: 1.1 log2 enrichment (bound/unbound, relative to Widom 601)

B10: 60 (nucleosome)
DNA 1: B8 DNA 1 with C62A, A63T, A64C, G65A, G66A, C67G, C68G, A69C, G70C, T71A
DNA 2: B8 DNA 2 with A83T, C84G, T85G, G86C, G87C, C88T, C89T, T90G, T91A, G92T
modifications: reconstituted with mouse histones H2A, H2B, H3.3 and H4
binding signal [1]: 0.819 log2 enrichment (bound/unbound, relative to Widom 601)
binding signal [2]: 0.573 log2 enrichment (bound/unbound, relative to Widom 601)

B11: 65 (nucleosome)
DNA 1: B8 DNA 1 with C62A, G65C, C68T, A69C, G70A, T71A, A72G, C73G, G74C, G76A
DNA 2: B8 DNA 2 with C78T, C80G, G81C, T82C, A83T, C84T, T85G, G86A, C89G, G92T
modifications: reconstituted with mouse histones H2A, H2B, H3.3 and H4
binding signal [1]: 0.891 log2 enrichment (bound/unbound, relative to Widom 601)
binding signal [2]: 1.14 log2 enrichment (bound/unbound, relative to Widom 601)

B12: 67 (nucleosome)
DNA 1: B8 DNA 1 with C62A, G65C, C68A, A69C, G70T, T71C, C73A, C75G, G76C, T78A
DNA 2: B8 DNA 2 with A76T, C78G, G79C, G81T, A83G, C84A, T85G, G86T, C89G, G92T
modifications: reconstituted with mouse histones H2A, H2B, H3.3 and H4
binding signal [1]: 0.806 log2 enrichment (bound/unbound, relative to Widom 601)
binding signal [2]: 0.96 log2 enrichment (bound/unbound, relative to Widom 601)

B13: 66 (nucleosome)
DNA 1: B8 DNA 1 with C62A, G65C, C68A, A69T, G70C, T71A, C73G, G76C, C77A
DNA 2: B8 DNA 2 with G77T, C78G, G81C, A83T, C84G, T85A, G86T, C89G, G92T
modifications: reconstituted with mouse histones H2A, H2B, H3.3 and H4
binding signal [1]: 1.05 log2 enrichment (bound/unbound, relative to Widom 601)
binding signal [2]: 1.15 log2 enrichment (bound/unbound, relative to Widom 601)

B14: 64 (nucleosome)
DNA 1: B8 DNA 1 with C62A, G65C, C67T, G70A, T71G, A72G, G74C, C75A
DNA 2: B8 DNA 2 with G79T, C80G, T82C, A83C, C84T, G87A, C89G, G92T
modifications: reconstituted with mouse histones H2A, H2B, H3.3 and H4
binding signal [1]: 0.83 log2 enrichment (bound/unbound, relative to Widom 601)
binding signal [2]: 0.992 log2 enrichment (bound/unbound, relative to Widom 601)

B15: 8 (nucleosome)
DNA 1: ATCCTGGAGATCAAGGCCACCGAGGCCGCTCAATTGGTCGTAGACAGCTCTAGCACCGCTTAAACGCACGTACGCGCTGTCCCCCGCGTTTTAACCGCCAAGGGGATTACTCCCTAGTCTCCAGGCACGTGTCAGATATATACATCCTGTGAT
DNA 2: ATCACAGGATGTATATATCTGACACGTGCCTGGAGACTAGGGAGTAATCCCCTTGGCGGTTAAAACGCGGGGGACAGCGCGTACGTGCGTTTAAGCGGTGCTAGAGCTGTCTACGACCAATTGAGCGGCCTCGGTGGCCTTGATCTCCAGGAT
modifications: reconstituted with mouse histones H2A, H2B, H3.3 and H4
binding signal [1]: 2.08 log2 enrichment (bound/unbound, relative to Widom 601)
binding signal [2]: 1.69 log2 enrichment (bound/unbound, relative to Widom 601)
